We go through 26 molecules from PubChem BioAssay AID651994 (Sanford-Burnham Center for Chemical Genomics, 2013).

The campaign covered roughly 2,500 compounds. About 790 (32%) were called active.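 The calls were made as follows: active = mean cytotoxicity at 5 µM above about 25% (limit read from the data); inactive = the rest.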 The list is a sample of the results.

The nature of this experiment: cell viability loss, Sufu-null reporter line – ATP luminescence, single concentration, cytotoxicity control for Gli-SUFU antagonist project, confirmation (AID 651994).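 Also: cells exposed to compound overnight for roughly 16 to 18 hours; plate controls were DMSO wells with cells for no effect and medium without cells for full effect.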 Conditions: Sufu-KO-LIGHT cells cytotoxicity, at 5 µM, stronger effect = higher value.
As to `COc1ccccc1/C=C/CN1CCC(CO)(Cc2ccccc2)CC1`, the cytotoxicity was -4.47% (inactive).

For `C=CCOC(=O)C1=C[C@@H](c2ccc3c(c2)OCO3)C[C@@H](OCCCCO)O1`, the cytotoxicity is 2.89% (inactive).

Turning to `COc1cccc2cc(C(N)=O)/c(=N\NC(=O)c3ccccc3)oc12`, the cytotoxicity is 19.1% (inactive).

`Cc1nn(C)c(Cl)c1CN1CCC(n2nccc2NC(=O)C2CCCC2)CC1`: the cytotoxicity was 16.4% (inactive).

Turning to `CC(=O)/C(=N\Nc1ccc(Cl)cc1Cl)Sc1cccc2cccnc12`, the cytotoxicity was 25.7% (active).

In the case of `Cc1ccccc1C(=O)NC(=S)Nc1ccc(N2CCN(C(=O)c3ccccc3)CC2)cc1`, the cytotoxicity was 32.2% (active).

As for `O=[N+]([O-])c1ccc(N2CCN(CC(O)COc3ccccc3)CC2)cc1` (stereo unspecified), the cytotoxicity is 30.6% (active).

Turning to `C=CCNC(=S)/N=c1/ccccn1Cc1ccccc1`, the cytotoxicity is 22.1% (inactive).

For `CCc1c(C)[nH]c(=S)c(C#N)c1C`, the cytotoxicity was 9% (inactive).

Take `Cc1ccc(Nc2nc(N3CCOCC3)nc(N3CCOCC3)n2)cc1Cl`: the cytotoxicity was 40.8% (active).

Consider `CC(C)C(=O)Nc1nnc(SCC(=O)N2C(C)CCCC2C)s1` (stereo unspecified), for which the cytotoxicity is 1.96% (inactive).

With `CC1(C)CC(=O)c2c(n(S(=O)(=O)c3ccccc3)c3ccc(NS(=O)(=O)c4ccccc4)cc23)C1`, the cytotoxicity was 23.1% (inactive).

For the molecule `COc1cccc(-n2cc(C(=O)O)c3ccccc3c2=O)c1`, the cytotoxicity was 25.1% (active).

`COc1ccccc1C1C2=C(COC2=O)Nc2cc3c(cc21)OCO3` (stereo unspecified): the cytotoxicity is 50.9% (active).

Regarding `O=C(Nc1nc2ccc([N+](=O)[O-])cc2s1)c1ccc(S(=O)(=O)N2CCCc3ccccc32)cc1`, the cytotoxicity was 23.2% (inactive).

Turning to `Cc1cc2[nH]ncc2cc1NC(=S)NC(=O)c1ccccc1`, the cytotoxicity was 2.37% (inactive).

Take `O=C(C[C@H]1C/C=C\C[C@@H](NC(=O)OCC2c3ccccc3-c3ccccc32)C(=O)O[C@@H](c2ccccc2)CNC1=O)N[C@H](CO)Cc1ccccc1`: the cytotoxicity was 18.6% (inactive).

As to `CNc1ccc(SC#N)cc1`, the cytotoxicity was 3.32% (inactive).

Turning to `NS(=O)(=O)c1ccc(CCNC(=O)CCCn2c(SCC(=O)N3CCCC3)nc3ccsc3c2=O)cc1`, the cytotoxicity is -12.7% (inactive).

`CCOc1ccc(-n2c(O)c(/C=N/Nc3nc(C)cc(C)n3)c3ccccc3c2=O)cc1`: the cytotoxicity is 17.6% (inactive).

As for `COc1ccc2nc(SCC(=O)Nc3c(C)cc(C)cc3C)[nH]c2c1`, the cytotoxicity was 11.7% (inactive).

Take `O=C(Cn1cc(C(=O)C2CC2)c2ccccc21)Nc1ccccc1Cl`: the cytotoxicity is 16.3% (inactive).

On to `CCOC(=O)c1cnc(Nc2nc3ccccc3o2)nc1CSC(=S)N1CCCCC1`, for which the cytotoxicity is 20.4% (inactive).

On to `CCOc1ccc(-n2c(O)c(/C=N/c3ccnn3Cc3ccncc3)c3ccccc3c2=O)cc1`, for which the cytotoxicity is 23.8% (inactive).

On to `CC[n+]1c(C)n(-c2ccccc2)c2ccc(NC(C)=O)cc21`, for which the cytotoxicity was 29% (active).

In the case of `CC(C)(CNC(=O)c1ccc(Cl)c(S(=O)(=O)N2CCc3ccccc3C2)c1)N1CCOCC1`, the cytotoxicity is 17.5% (inactive).
